Test results taken from PubChem BioAssay (NCATS).
Records with an inconclusive call do not appear. A call without a number means that no potency is given here. Activity calls are given as the source filed them. Calls come from the whole dose curve; as a rule, active = well fitted inhibition curve with a large enough effect; inconclusive = small, poorly fitted or top-dose-only effect; inactive = flat fitted curve, though single readings scatter.

How the values were obtained:
Test in all cases: qHTS profiling for inhibitors of Plasmodium falciparum proliferation (AID 504749); note: nearly all actives have a fitted effect of over 60% in size
Settings in all cases: P. falciparum in erythrocytes, SYBR Green DNA, 72 h; series mostly up to 28.7 µM
CP268 = tested on: CP268
How it was run: (§1)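 Infected RBCs, 0.3% parasitemia/2.5% Hct final; cpd 72 h, 37 C, 5% CO2; lysis buffer with saponin/triton/SYBR Green I, o/n RT dark; FI 485/535; norm. to artemisinin (0.29 uM) and DMSO.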

CP269 = tested on: CP269
How it was run: as §1

CP286 = tested on: CP286
How it was run: as §1

CP291 = tested on: CP291
How it was run: as §1

CP297 = tested on: CP297
How it was run: as §1

CP305 = tested on: CP305
How it was run: as §1

CP315 = tested on: CP315
How it was run: as §1

CP325 = tested on: CP325
How it was run: as §1

CP329 = tested on: CP329
How it was run: as §1

CP335 = tested on: CP335
How it was run: as §1

DFO2036 = tested on: DFO2036
How it was run: as §1

DIV14 = tested on: DIV14
How it was run: as §1

DIV17 = tested on: DIV17
How it was run: as §1

DIV30 = tested on: DIV30
How it was run: as §1

Dd2 = tested on: Dd2
How it was run: as §1

ECU = tested on: ECU
How it was run: as §1

FAB9 = tested on: FAB9
How it was run: as §1

GB4 = tested on: GB4
How it was run: as §1

HB3 = tested on: HB3
How it was run: as §1

ICS = tested on: ICS
How it was run: as §1
Potency is the fitted concentration of half-maximal effect.

Compound	Potency (CP268)	Potency (CP269)	Potency (CP286)	Potency (CP291)	Potency (CP297)	Potency (CP305)	Potency (CP315)	Potency (CP325)	Potency (CP329)	Potency (CP335)	Potency (DFO2036)	Potency (DIV14)	Potency (DIV17)	Potency (DIV30)	Potency (Dd2)	Potency (ECU)	Potency (FAB9)	Potency (GB4)	Potency (HB3)	Potency (ICS)
COc1ccc(CCN2CCC(Nc3nc4ccccc4n3Cc3ccc(F)cc3)CC2)cc1	4780 nM (active)	4780 nM (active)	2510 nM (active)	4260 nM (active)	5360 nM (active)	4260 nM (active)	12000 nM (active)	4260 nM (active)	9530 nM (active)	3790 nM (active)	3550 nM (active)	4780 nM (active)	4780 nM (active)	13500 nM (active)	8910 nM (active)	2000 nM (active)	3160 nM (active)	1900 nM (active)	4470 nM (active)	2820 nM (active)
NCCCC[C@H](N[C@@H](CCc1ccccc1)C(=O)O)C(=O)N1CCC[C@H]1C(=O)O	inactive	inactive	inactive	inactive	inactive	inactive	inactive	inactive	inactive	inactive	inactive	inactive	inactive	inactive	inactive	inactive	inactive	inactive	inactive	inactive
NCCC(O)(P(=O)(O)O)P(=O)(O)O	inactive	inactive	inactive	inactive	inactive	inactive	inactive	inactive	inactive	inactive	inactive	inactive	inactive	inactive	inactive	inactive	inactive	inactive	inactive	inactive
CC(C)(C(=O)c1cccnc1)c1cccnc1	inactive	inactive	inactive	inactive	inactive	inactive	inactive	inactive	inactive	inactive	inactive	inactive	inactive	inactive	inactive	inactive	inactive	inactive	inactive	inactive
N[C@@H](Cc1cnc[nH]1)C(=O)O	inactive	inactive	inactive	inactive	inactive	inactive	inactive	inactive	inactive	inactive	inactive	inactive	inactive	inactive	inactive	inactive	inactive	inactive	inactive	inactive
CC(=O)OCC(=O)NCCCOc1cccc(CN2CCCCC2)c1	inactive	inactive	inactive	inactive	inactive	inactive	inactive	inactive	inactive	inactive	inactive	inactive	inactive	inactive	inactive	inactive	inactive	inactive	inactive	inactive
NC(=NCCCCCCN=C(N)/N=C(\N)Nc1ccc(Cl)cc1)/N=C(\N)Nc1ccc(Cl)cc1	1510 nM (active)	1200 nM (active)	398 nM (active)	1350 nM (active)	2130 nM (active)	1200 nM (active)	1070 nM (active)	1900 nM (active)	1690 nM (active)	1690 nM (active)	1780 nM (active)	1070 nM (active)	1070 nM (active)	1510 nM (active)	2000 nM (active)	2240 nM (active)	2000 nM (active)	1070 nM (active)	4470 nM (active)	355 nM (active)
O=C1c2ccccc2C(=O)C1c1ccccc1	inactive	inactive	inactive	inactive	inactive	inactive	inactive	inactive	inactive	inactive	inactive	inactive	inactive	inactive	inactive	inactive	inactive	inactive	inactive	inactive
Cc1cc(=O)n(-c2ccccc2)n1C	inactive	inactive	inactive	inactive	inactive	inactive	inactive	inactive	inactive	inactive	inactive	inactive	inactive	inactive	inactive	inactive	inactive	inactive	inactive	inactive
CCCCCCC[N+](CC)(CC)CCCCc1ccc(Cl)cc1	2560 nM (active)	1610 nM (active)	1120 nM (active)	1810 nM (active)	2030 nM (active)	572 nM (active)	2280 nM (active)	2280 nM (active)	1810 nM (active)	1810 nM (active)	1780 nM (active)	809 nM (active)	809 nM (active)	2280 nM (active)	2000 nM (active)	1580 nM (active)	3550 nM (active)	721 nM (active)	2510 nM (active)	708 nM (active)
COCc1c(C(C)C)nc(C(C)C)c(/C=C/[C@@H](O)C[C@@H](O)CC(=O)O)c1-c1ccc(F)cc1	inactive	inactive	inactive	inactive	inactive	inactive	inactive	inactive	inactive	inactive	inactive	inactive	inactive	inactive	inactive	inactive	inactive	inactive	inactive	inactive
CCC(=O)c1c(O)cc(O)cc1O	inactive	inactive	inactive	inactive	inactive	inactive	inactive	inactive	inactive	inactive	inactive	inactive	inactive	inactive	inactive	inactive	inactive	inactive	inactive	inactive
